# In all, about 33,000 sequences were measured (“E-score (-0.5 to 0.5)”: median about -0.056, highest 2% from about 0.38 on). This excerpt belongs to a sample that is enriched for the highest values.
# Molecular target: Stb4 (UniProt P50104)
# Test: PBM E-score (8-mer binding enrichment) (E-score (-0.5 to 0.5)); higher = stronger / more preferred TF binding
# Conditions: protein concentration: 200 nM; construct: GST-DNA-binding domain
# Method: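 Universal 'all 10-mer' protein binding microarrays (Agilent AMADID 015681) probed with GST-tagged S. cerevisiae TFs (full-length or DBD) made by in vitro transcription/translation (PURExpress), about 100-200 nM. Bound TF was detected with fluorescent anti-GST. Each ungapped 8-mer (which stands for itself and its reverse complement) is scored by the PBM enrichment score (E-score), a modified Wilcoxon-Mann-Whitney statistic from -0.5 to +0.5, computed with the Universal PBM Analysis Suite. Scale: above 0.35 generally sequence-specific binding.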
# Sequence of UniProt P50104 (P50104 whole entry): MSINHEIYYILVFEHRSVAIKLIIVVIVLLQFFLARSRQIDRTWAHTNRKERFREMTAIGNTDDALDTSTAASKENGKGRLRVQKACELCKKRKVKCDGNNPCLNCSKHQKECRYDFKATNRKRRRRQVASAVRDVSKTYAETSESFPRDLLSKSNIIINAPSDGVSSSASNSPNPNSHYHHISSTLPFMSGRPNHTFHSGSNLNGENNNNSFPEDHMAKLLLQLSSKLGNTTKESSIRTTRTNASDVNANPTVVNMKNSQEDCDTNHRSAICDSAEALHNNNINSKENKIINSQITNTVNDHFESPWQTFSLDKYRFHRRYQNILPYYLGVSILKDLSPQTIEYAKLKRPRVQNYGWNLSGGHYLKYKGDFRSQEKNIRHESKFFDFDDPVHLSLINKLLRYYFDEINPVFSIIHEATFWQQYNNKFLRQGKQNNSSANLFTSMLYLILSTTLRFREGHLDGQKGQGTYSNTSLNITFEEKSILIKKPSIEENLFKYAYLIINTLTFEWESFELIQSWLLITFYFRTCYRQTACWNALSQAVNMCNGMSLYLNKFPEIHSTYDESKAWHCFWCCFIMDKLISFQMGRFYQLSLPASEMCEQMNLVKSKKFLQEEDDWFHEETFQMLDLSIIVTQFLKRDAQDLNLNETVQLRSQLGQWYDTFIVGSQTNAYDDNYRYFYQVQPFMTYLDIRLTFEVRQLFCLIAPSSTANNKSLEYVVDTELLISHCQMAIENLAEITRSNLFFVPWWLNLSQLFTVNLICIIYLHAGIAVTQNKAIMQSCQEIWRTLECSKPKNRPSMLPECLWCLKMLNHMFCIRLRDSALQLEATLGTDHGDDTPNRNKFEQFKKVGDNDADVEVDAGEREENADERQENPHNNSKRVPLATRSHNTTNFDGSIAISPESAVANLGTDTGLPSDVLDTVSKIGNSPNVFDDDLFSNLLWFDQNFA
row,Sequence,PBM E-score
1,GTCCGAGA,0.378
2,CTCTCGGA,0.452
3,CATCCCGC,0.122
4,GCGGTAAA,0.188
5,ACTCTCGC,-0.0541
6,AACCCGAT,0.285
7,ATGATTCG,0.0336
8,TCCGACGA,0.386
9,CTCCGCGC,0.168
10,AGAGGTTC,0.0565
11,AATATAAC,0.109
12,GAACCCGA,0.338
13,TCACATCA,-0.0958
14,CCCCGAAG,0.354
15,CACGAGAA,-0.167
16,ACATCCGG,0.447
17,AACAATGT,-0.0925
18,TATTCCCA,0.0571
19,CCTCGCTA,-0.29
20,GACGAAGC,-0.142
21,CCTAACAA,-0.248
22,CACAGATG,-0.0862
23,CAAGCGAA,-0.201
24,GCGCGGAA,0.338
25,AGCTAAGA,-0.055

row,Sequence,PBM E-score
1,CCGAGCTA,0.424
2,CCGAGCGA,0.403
3,TATCCGGA,0.46
4,ATACCCAA,-0.0395
5,CCCGAGGC,0.388
6,CGCTCCCA,-0.0934
7,TAATCCCA,-0.0875
8,CTATCGGC,0.26
9,AGTCCCGC,0.15
10,AAGTGCGG,0.226
11,CCCCGGGA,0.307
12,CAAAATTC,0.165
13,GGCACACC,0.0691
14,ACCGAGGC,0.302
15,CTGGACGC,-0.278
16,ACATTGCT,-0.233
17,CTCCGATC,0.229
18,ATTTTCCG,0.424
19,ATTTCGAG,-0.0811
20,ATCCGACC,0.425
21,CGTCCGAG,0.257
22,AATCCGGT,0.246
23,ACGACCGA,0.0769
24,CCGAATAC,0.425
25,AGCCGCGG,0.315

row,Sequence,PBM E-score
1,ATGACGGA,0.217
2,ACTGTACG,-0.153
3,TACGAACA,-0.191
4,CTCTTTGA,-0.285
5,CATCCAGG,-0.178
6,ATGCTCGG,0.404
7,AGATATGA,-0.0877
8,CGAGCTAC,0.0965
9,CCGAGGTA,0.401
10,AGCTCGGA,0.454
11,ATATTCGA,0.0718
12,GCCGAAGC,0.385
13,AATCCGAT,0.368
14,ACCGAAGA,0.359
15,ACCATCCT,-0.249
16,AGCGCTCA,-0.191
17,ATTATGGG,-0.0331
18,CCGGGGAC,0.157
19,CATTTCCA,-0.196
20,CCATAAGG,-0.314
21,AACACCCC,0.0426
22,CGGACCGA,0.419
23,ATCCGGTC,0.302
24,CAGGAATC,-0.0371
25,AGTTTCGG,0.412

row,Sequence,PBM E-score
1,ACGGAAAC,0.375
2,ATACCGAT,0.285
3,CCGGGATA,0.292
4,AGGACCGC,-0.0222
5,GCATAGCC,-0.0533
6,GCGACCAA,-0.183
7,CGTCCCGC,0.248
8,TACCAAAA,-0.12
9,TGGATCAA,-0.243
10,ACGTCGGC,0.307
11,GTCCGATA,0.22
12,ACTCGGGG,0.286
13,CGGTCGGA,0.388
14,ACCTCGGA,0.463
15,CGTCCGAA,0.336
16,TTCTACAA,-0.129
17,CCTCGGGA,0.444
18,ATTTCGCA,0.0506
19,CATTCCGC,0.175
20,CCCTTACA,-0.0902
21,GTTTGCGA,-0.155
22,CCGGATAG,0.424
23,ATTAGCAC,0.00903
24,CTGAAGTC,0.0307
25,CTCGGCGA,0.397

row,Sequence,PBM E-score
1,GGTCGGGA,0.368
2,CTAACCGA,0.401
3,CCTAGGGC,-0.153
4,CGGGTAAC,0.393
5,AACCCGAC,0.324
6,GCCGGATA,0.409
7,AATATCTA,-0.0944
8,GCCATAAC,-0.211
9,CCGCTATA,0.0382
10,CTCGGTAC,0.383
11,ATTGCCGC,0.121
12,ATATGGCG,0.0558
13,ACTCTATC,-0.0391
14,CCTATTCA,-0.0251
15,CTCTCGCA,-0.148
16,CATCACCC,0.123
17,CCGGATTA,0.319
18,ATGCTCGC,-0.239
19,GGATCATA,0.228
20,CCATCCGC,0.28
21,GTATCGAA,-0.0419
22,CCGTCGGA,0.397
23,ACCGGACG,0.146
24,AGATCTGG,-0.188
25,CGCTCGGA,0.463

row,Sequence,PBM E-score
1,GTGACCAA,-0.203
2,TCCCCGAA,0.37
3,AGGTCCGA,0.304
4,CTCCGAGA,0.409
5,CCGAAATA,0.401
6,GATCCGGA,0.421
7,ACTCGGCT,0.414
8,CACTCGGG,0.371
9,GAACCGAA,0.397
10,CAGGGCAC,-0.15
11,AATCGGAC,0.133
12,AGCGGAAC,0.316
13,CAGCTCGG,0.392
14,AGATGAGA,-0.103
15,GGGATCTA,0.0821
16,ATAGCCGA,0.442
17,AAATTGCG,0.114
18,AGGCGAAT,-0.189
19,AAACTCGT,-0.228
20,ATCGGGTG,0.366
21,CGTTACTA,-0.124
22,ACTTTCCC,0.121
23,ACTCAGTG,-0.208
24,ATCTTCCA,-0.137
25,CCGAACTA,0.395

row,Sequence,PBM E-score
1,CAGCCGAG,0.409
2,CCCTATAC,-0.154
3,TGAAACAA,-0.124
4,ACGCCGAG,0.352
5,CTCGGAGA,0.406
6,CCTTGTGA,-0.0811
7,GCCCGGGA,0.308
8,ATCCGGAG,0.385
9,AGAATGGC,-0.0824
10,CCTATATA,-0.103
11,CCTGGCAG,-0.289
12,AACATCCC,0.232
13,CGCGAAGA,0.112
14,CGGTAGAG,0.112
15,AAGCTTGC,-0.209
16,CATTCGGG,0.343
17,GGTGCCTA,-0.0355
18,TGGGTAAA,-0.0511
19,CTTCTTGC,-0.0322
20,ACAACCTC,-0.114
21,CAGGATAC,-0.198
22,TAGCGACA,-0.154
23,TGTCCGAA,0.35
24,CATTTAGA,-0.00372
25,ACGAAGAG,-0.117

row,Sequence,PBM E-score
1,ATCTCGAG,-0.0973
2,GCCGAAAA,0.438
3,TACGGAGA,0.0409
4,CCCGGAGA,0.318
5,ATTAGCCC,-0.0135
6,GCCGACGA,0.285
7,GATAAGAC,0.0398
8,CTTAGAAG,-0.29
9,CAGATCCC,0.00572
10,ATTGACCC,0.0534
11,GAGCATCA,-0.181
12,CATCTCGG,0.458
13,ATCATCCG,0.414
14,ACATTGGA,-0.177
15,ACCAGGCG,-0.159
16,CGTCCTGA,-0.249
17,GAGATCTA,-0.103
18,ACGGATCA,0.325
19,CCAGTAAA,-0.0636
20,CTATCTAC,-0.0208
21,CAGACCTG,-0.17
22,ATGTCGTA,-0.29
23,CCGAGAGA,0.373
24,CTCTCGTC,-0.0633
25,AGCCGATA,0.344

row,Sequence,PBM E-score
1,GCCTCTCA,0.0652
2,GGCGTCAC,-0.0997
3,ACTATCCG,0.45
4,AGACACTA,0.00615
5,GTCAGGCA,-0.118
6,ATTCGGAA,0.456
7,CATCCGCC,0.4
8,CAGAGCGG,-0.0262
9,GGTAGACC,0.143
10,CAGATCCG,0.416
11,AAACAGTT,-0.0803
12,GGGGATAA,0.00287
13,ATTCGGGA,0.415
14,AGATTCCG,0.389
15,AGCGGATA,0.386
16,TACTTCTA,-0.254
17,ACTTGGTA,-0.265
18,ATTCGGTA,0.36
19,CAGAGATA,-0.182
20,CCTCCGAG,0.4
21,AAGCCGAG,0.401
22,AATGAGAA,-0.0737
